Several values for one entry are separate records, joined by “and”; a condition that tells them apart may be missing. Identical values can stand only once. Compounds without any hit were thinned out: in the full panel of roughly 83,000, 20% have a hit.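 Compound tested at a single concentration for 48 hours in 96-well plates; a percent growth value below 10 was scored as active.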 Values without a mark were called inactive. Activity calls are given as the source filed them.

One assay concerns UO-31 renal. Description: NCI-60 one-dose screen, 48 h (100 = growth as untreated, 0 = no growth, -100 = all killed). Particulars: 10 µM. Here is the method: Growth inhibition of the UO-31 human tumor cell line is measured as a screen for anti-cancer activity. Cells are grown in 96 well plates and exposed to the test compound for 48 hours. Compounds are tested at a single concentration, which is 10^-5 M for most compounds. The reported endpoint is percent growth (GI% or GIPRCNT), where numbers from 0 - 100% represent growth inhibition, and numbers from -100% - 0 represent cell death. For example, a value of 40 represents 60% growth inhibition. A value of 0 means no net growth occurred over the course of the experiment. A value of -40 indicates 40% of cells at the beginning of the experiment died by the end of the experiment. A value of -100 means all cells are dead at the end of the experiment.
NCI-60 Human Tumor Cell Lines Screen was performed using the standard one-dose NCI protocol, which is described in more detail at https://dtp.cancer.gov/discovery_development/nci-60/default.htm.
Compounds with GIPRCNT values below 10 were considered active. Activity score was based on GIPRCNT using the following formula: […]
Score is 0 for GIPRCNT values of 100 or above, 50 for GIPRCNT values of 0, and 100 for GIPRCNT values of -100.
With `CC(=O)/C=C/c1ccc(OCc2ccc(Cl)cc2)cc1`, the growth is 91.4%.

As for `CCN(Cc1ccccc1)c1ccc(/C=C2\COc3ccccc3C2=O)cc1`, the growth was 83.8%.

With `CC(=O)/C=C/c1ccc(OCc2ccc(C(C)(C)C)cc2)cc1`, the growth is 68.6%.

The assay is the same for the next values; noted with them: 10 µM unless noted.
As to `CCCCn1c(C(=O)c2c[nH]c3ccccc23)n[nH]c1=S`, the growth was 90.1%.

`Cc1ccc(NC(=O)c2sc3nc(C)c(C(=O)c4ccccc4)cc3c2N)cc1`: the growth is 89.4%.

For the molecule `CCN(CC)CC(=O)Nc1ccc2ncnc(Nc3ccc(Oc4cccc(F)c4)c(Cl)c3)c2c1`, the growth is 22%.

`COc1cc2c(cc1OCCCOC1=C=C=C(c3ccc4c(c3)c3cc(-c5ccc(OCCCOc6cc7c(cc6OC)C(=O)N6CCC[C@H]6C=N7)cc5)ccc3n4S(=O)(=O)c3ccc(C)cc3)C=C1)N=C[C@@H]1CCCN1C2=O`: the growth is 39.1%.

Take `O=C(Nc1ccc2ccccc2c1)c1cc2ccccc2cc1O`: the growth is 58.8%.

Consider `CC(=O)c1nn(-c2ccccc2)/c(=N/N=Cc2cn(-c3ccccc3)nc2-c2cc3ccccc3oc2=O)s1`, for which the growth was 84%.

With `Nc1nc(Cl)nc2c1ncn2C1OC(CO)C(O)C1O` (stereo not given), the growth was 25.1% and 13%.

Turning to `COc1ccccc1/C=C1\COc2ccc(O)c(O)c2C1=O`, the growth was -68.6% (active).

Regarding `CCOC(=O)CCCn1c(-c2ccccc2)cc(-c2ccccc2)c(C#N)c1=O`, the growth is 71.5%.

As to `O=C1C=C(Nc2ccccc2)c2ncccc2C1=O`, the growth was -98.6% (active).

Consider `O=C1/C(=C/c2ccc(F)c(F)c2)CN(C(=O)C(Cl)Cl)C/C1=C\c1ccc(F)c(F)c1`, for which the growth was -97.9% (active).

Turning to `CCCCC#Cc1c(/C=C(\CCCC)SCC)n(C)c(=O)[nH]c1=O`, the growth is 90.9%.

Consider `CCOC(=O)N(O)c1ccc(/C=C/c2ccccc2)cc1`, for which the growth is 56.2% and 57.4%.

For `O=C(CCl)n1nnnc1Cc1ccccc1`, the growth is 74.3%.

Take `COc1ccc(-c2nn3c(-c4cc(F)c(Cl)cc4Cl)nnc3s2)cc1`: the growth was 49.7%.

`Nc1ncnc2c1C(c1ccc([N+](=O)[O-])cc1)c1sc3c(F)cccc3c1O2` (stereo not given): the growth was 68.4%.

Take `N#C/C(=C\c1ccccc1Cl)c1cc2ccccc2[nH]1`: the growth was 69.7%.

For `C=C(CNCCc1ccc(O)cc1)[C@@H]1CC[C@]2(CO)CC[C@]3(C)[C@H](CC[C@@H]4[C@@]5(C)CCC(NCCc6ccc(O)cc6)C(C)(C)[C@@H]5CC[C@]43C)[C@@H]12` (stereo not given in full), the growth was -93.7% (active).

On to `[Cu+].[NH-][C@H]1C[N-]C(=O)[C@H]([C@H]2CCN=C(N)N2)[N-]C(=O)/C(=C\NC(N)=O)[N-]C(=O)[C@H](CNC(=O)C[C@@H](N)CCCN)[N-]C(=O)[C@H](CO)[N-]C1=O`, for which the growth is 86.8%.

Consider `COc1c(NC=O)c2c(c([N+](=O)[O-])c1OC)C(=O)OC2`, for which the growth is 80.2%.

Turning to `O=C(/C=C/c1cccs1)Nc1ncc(Cc2ccc(Cl)c(Cl)c2)s1`, the growth was 49.6%.

As to `CCCCSc1ccc2nc(-c3ccc(OCCCN=C(N)N)cc3)cn2c1`, the growth was 76.6%.

As for `O=C(O)c1ccccc1Cc1ccc(F)c2ccccc12`, the growth was 77.7% and 89.1%.

As for `CN1CCN(Cc2ccc(NC(=O)c3nc4ccc5[nH]ncc5c4c4c3CCCC4)cc2C(F)(F)F)CC1`, the growth was -85.9% (active).

Take `Cn1cc2c(=O)nc3c(-c4nc5ccccc5[nH]4)n[nH]n3c2n1`: the growth is 90.8%.

In the case of `CCCCCCCCN(CCCCCCCC)CC(O)c1cc(Cl)ccc1OC` (stereo not given), the growth was 52.3%.

Take `O=C(Nc1ccc(Cl)c(Cl)c1)Nc1ccc(Cl)c(Cl)c1`: the growth was -88.8% (active) and -9.62% (active).

Regarding `C=CCNC(=O)Cc1c(-c2ccc(OC)cc2)oc2c(OC)c3c(c(OC)c12)OCO3`, the growth is 80.8%.

With `Clc1nccc2c(-c3csc(-c4c[nH]c5ccc(Br)cc45)n3)c[nH]c12`, the growth was 9.83% (active).

As for `Cc1ccc(/C=C/c2c(C(=O)/C=C/c3ccccc3)c(C)nc3ccccc23)cc1`, the growth is 18.4%.

`CCOC(=O)C1=C(C)NC(=O)NC1c1c(Cl)n(-c2ccccc2)c2ccccc12` (stereo not given): the growth is 54.2%.

As for `Nc1[nH]nc(Nc2ccccc2)c1-c1nc2ccccc2s1`, the growth was 18.8%.

In the case of `Cc1nnc(NS(=O)(=O)c2ccc(N=Nc3ccc(N)nc3N)cc2)s1`, the growth was 76.1% and 80.1%.

As to `CCOC(=O)C(=CCC(C)C)C(=O)OCC`, the growth was 78.5%.

The same assay, now with this note: 100 µM.
For the molecule `CC(=O)/C=C/c1ccc(OCc2ccc(Cl)cc2)cc1`, the growth was 21%.

Consider `CCN(Cc1ccccc1)c1ccc(/C=C2\COc3ccccc3C2=O)cc1`, for which the growth was 18.6%.

Consider `CC(=O)/C=C/c1ccc(OCc2ccc(C(C)(C)C)cc2)cc1`, for which the growth is 14.8%.

These data come from PubChem BioAssay (NCI).
